Test results: PubChem BioAssay (Tox21)
Results filed as inconclusive are left out. Active and inactive are the calls of the source. The call rests on the fitted dose curve.

Key:
[1] = target: Acetylcholinesterase (Homo sapiens) (UniProt P22303); assay: Acetylcholinesterase (AChE) small molecule antagonists: colormetric cell-based qHTS assay (AID 1347395); further: nearly all actives have a fitted effect of over 30% in size
Summary of the method: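 SH-SY5Y cells, plated overnight at 37 C, were exposed to compounds for 30 min at 37 C and 5% CO2. Acetylthiocholine plus DTNB was then added, and thiocholine from endogenous AChE was quantified colorimetrically after 90 min at 37 C.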

[2] = target: Acetylcholinesterase (Homo sapiens) (UniProt P22303); assay: Acetylcholinesterase (AChE) small molecule antagonists: enzyme-based qHTS assay (AID 1347397); conditions: Potency: AChE enzyme activity inhibition; outcome: AChE enzyme activity inhibition; further: nearly all actives have a fitted effect of over 55% in size
Summary of the method: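 Recombinant human AChE, dispensed at 50 mU/mL, was preincubated with Tox21 10K compounds or DMSO vehicle for 30 min at room temperature. DTNB plus acetylthiocholine was then added, and thiocholine was measured colorimetrically after a further 10 min.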

[3] = target: Acetylcholinesterase (Homo sapiens) (UniProt P22303); assay: Acetylcholinesterase (AChE) small molecule antagonists: fluorescence cell-based qHTS assay (AID 1347398); conditions: Potency: AChE activity; outcome: AChE activity; further: nearly all actives have a fitted effect of over 50% in size
Summary of the method: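 Human SH-SY5Y cells were plated overnight at 37 C, exposed to compound for 30 min at 37 C, 5% CO2, then given acetylthiocholine plus Thiolite Green for 40 min at room temperature; thiocholine fluorescence (Ex/Em 490/520 nm) reports endogenous AChE activity.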

[4] = target: Acetylcholinesterase (Homo sapiens) (UniProt P22303); assay: Acetylcholinesterase (AChE) small molecule antagonists: enzyme-based qHTS assay with human liver microsomes (AID 1347399); conditions: Potency: qHTS inhibition; outcome: qHTS inhibition; further: nearly all actives have a fitted effect of over 60% in size
Summary of the method: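 Recombinant human AChE (50 mU/mL in the enzyme mix) and human liver microsomes (0.25 mg/mL final) were preincubated with compound and NADPH (0.25 mg/mL final) for 30 min at 37 C. Acetylthiocholine/DTNB was then added; thiocholine was read colorimetrically after 10 min at room temperature.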

Measured: Potency

Acetylcholinesterase (Homo sapiens), sequence (P22303 whole entry, looked up): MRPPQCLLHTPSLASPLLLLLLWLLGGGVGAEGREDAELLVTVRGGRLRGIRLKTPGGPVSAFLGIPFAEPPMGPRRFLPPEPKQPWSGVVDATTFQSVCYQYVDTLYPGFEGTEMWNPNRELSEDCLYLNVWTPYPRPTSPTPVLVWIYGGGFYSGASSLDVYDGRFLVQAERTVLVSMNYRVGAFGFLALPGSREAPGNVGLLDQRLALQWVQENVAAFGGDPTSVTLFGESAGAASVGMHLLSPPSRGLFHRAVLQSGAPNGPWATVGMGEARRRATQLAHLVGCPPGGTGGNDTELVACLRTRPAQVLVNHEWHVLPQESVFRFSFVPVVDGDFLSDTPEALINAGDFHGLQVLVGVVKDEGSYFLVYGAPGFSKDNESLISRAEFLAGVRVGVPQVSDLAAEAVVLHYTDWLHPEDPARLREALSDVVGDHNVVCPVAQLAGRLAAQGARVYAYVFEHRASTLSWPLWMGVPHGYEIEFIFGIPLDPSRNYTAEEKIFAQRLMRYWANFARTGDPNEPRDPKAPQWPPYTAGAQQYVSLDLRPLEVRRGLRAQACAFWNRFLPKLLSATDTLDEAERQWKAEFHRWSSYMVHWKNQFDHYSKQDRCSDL

C=CCCCCCCCCCC
inactive: [1] | [2] | [3] | [4]

NS(=O)(=O)c1cc2c(cc1Cl)NCNS2(=O)=O
inactive: [1] | [2] | [3] | [4]

CCN(CCC#N)c1ccc(N=Nc2c(Cl)cc([N+](=O)[O-])cc2Cl)cc1
inactive: [1] | [2] | [3] | [4]

C=CN1CCCC1=O
inactive: [1] | [2] | [3] | [4]

Cc1cc(N)n(-c2ccccc2)n1
inactive: [1] | [2] | [3] | [4]

CC1CCC(C(C)CS)CC1S (stereo not given)
inactive: [1] | [2] | [3] | [4]

FC(F)(F)C(F)(F)C(F)(F)C(F)(F)CCI
inactive: [1] | [2] | [3] | [4]

C[C@H](CCC(=O)O)[C@H]1CC[C@H]2[C@@H]3CC[C@@H]4C[C@H](O)CC[C@]4(C)[C@H]3C[C@H](O)[C@]12C
inactive: [1] | [2] | [3] | [4]

O=C(OCCOCCOCCOC(=O)c1ccccc1)c1ccccc1
inactive: [1] | [2] | [3] | [4]

CCOC(=O)c1c(C)n(C)c2ccc(O)cc12
inactive: [1] | [2] | [3] | [4]

CCCCCCCC(=O)OCC
inactive: [1] | [2] | [3] | [4]

CC(=O)CCC(=O)O
inactive: [1] | [2] | [3] | [4]

C/C=C(\C)C(=O)OCCc1ccccc1
inactive: [1] | [2] | [3] | [4]

CC(C)N(C)C
inactive: [1] | [2] | [3] | [4]

NC(N)=O
inactive: [1] | [2] | [3] | [4]

CCN(CCO)c1cccc(C)c1
inactive: [1] | [2] | [3] | [4]

CC(=O)Nc1ccc2c(c1)Cc1cc(NC(C)=O)ccc1-2
inactive: [1] | [2] | [3] | [4]

Oc1ccccc1O
inactive: [1] | [2] | [3] | [4]

c1ccc2c(c1)CCc1ccccc1N2
inactive: [1] | [2] | [3] | [4]

C[C@]12C=CC(=O)C=C1[C@@H](F)C[C@@H]1[C@@H]2[C@@H](O)C[C@@]2(C)[C@H]1CC[C@]2(O)C(=O)CO
inactive: [1] | [2] | [3] | [4]

CC(=O)OCCCc1ccccc1
inactive: [1] | [2] | [3] | [4]

O=S1(=O)OC(c2ccc(O)cc2)(c2ccc(O)cc2)c2ccccc21
inactive: [1] | [2] | [3] | [4]

C/C(=C(\CCO)SS/C(CCO)=C(\C)N(C=O)Cc1cnc(C)nc1N)N(C=O)Cc1cnc(C)nc1N
inactive: [1] | [2] | [3] | [4]

CC(=O)O[C@H]1CC[C@@]2(C)C(=CC[C@@H]3[C@@H]2CC[C@]2(C)C(C(C)=O)=CC[C@@H]32)C1
inactive: [1] | [2] | [3] | [4]

C=CC(C)(O)CC/C=C(/C)CCC=C(C)C (stereo not given)
inactive: [1] | [2] | [3] | [4]

CC(COc1ccc(C(C)(C)C)cc1)OS(=O)OCCCl (stereo not given)
inactive: [1] | [2] | [3] | [4]

CN(C)[C@@H]1C(=O)C(C(=O)NCN2CCCC2)=C(O)[C@@]2(O)C(=O)C3=C(O)c4c(O)cccc4[C@@](C)(O)C3C[C@@H]12 (stereo not given in full)
inactive: [1] | [2] | [3] | [4]

Cc1cc2cc3c(C)cc(=O)oc3c(C)c2o1
inactive: [1] | [2] | [3] | [4]

CN1C(CSCC(F)(F)F)Nc2cc(Cl)c(S(N)(=O)=O)cc2S1(=O)=O (stereo not given)
inactive: [1] | [2] | [3] | [4]

Oc1ccc(O)c2c(O)cccc12
inactive: [1] | [2] | [3] | [4]
